For 77 molecules, ROS induction (% of piperlongumine) results are on record in PubChem BioAssay AID624156 (Broad Institute, 2012).

Out of some 46,000 compounds screened, about 900 (2%) were called active. Roughly 1% stayed inconclusive and do not appear here. The sample as a whole holds a higher share of actives than the screen did. A number with no mark means an inactive call. Cut-off read from the data, not from the text of the source: active = ROS induction above about 79% (passing the limit was not always enough); inconclusive = no clear call, values can overlap the other calls.

A short description of this assay: ROS inducers in U2OS cancer cells, primary screen, cell-based, H2DCF-DA fluorescence (AID 624156).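 Note: 0% = DMSO vehicle median and 100% = reference compound median.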 The settings on record: at 10 µM, active compounds read high.
Take `CCn1c(SCC(=O)c2ccc(OC)cc2)nnc1-c1ccccc1F`: the ROS induction (% of piperlongumine) is -17.9%.

As for `Cc1cc(C(=O)Nc2cccc3c2O[C@@H](CN(C)Cc2ccc(C(=O)Nc4ccccc4N)cc2)[C@H](C)CN([C@@H](C)CO)C3=O)n(C)n1`, the ROS induction (% of piperlongumine) is 29%.

In the case of `Cc1noc(C)c1NC(=O)N(C)C[C@H]1Oc2ccc(NC(=O)C3CCCCC3)cc2CC(=O)N([C@@H](C)CO)C[C@H]1C`, the ROS induction (% of piperlongumine) was -5.41%.

`O=C(CCCn1c(=O)c2cccn2c2ccccc21)N1CCCCC1`: the ROS induction (% of piperlongumine) is -0.17%. In the case of `CC1CCCC(C)N1C(=O)c1cc2c(s1)-c1ccccc1OC2` (configuration not stated) it was -1.02%; in that of `Cc1ccc(-n2c(SCC(=O)Nc3cccc(C)c3C)nc3ccccc3c2=O)cc1`, -0.837%.

As for `O=C1c2ccccc2S(=O)c2ccccc2S(=O)(=O)N1Cc1ccccc1` (configuration not stated), the ROS induction (% of piperlongumine) was 205% (active). For the molecule `C[C@@H]1CN([C@@H](C)CO)C(=O)c2cccc(NC(=O)C3CC3)c2O[C@@H]1CN(C)Cc1ccccc1`, the ROS induction (% of piperlongumine) was -2.71%. Under `NC(=O)N1CCc2ccccc21` stands 6.65%; under `C[C@H]1CN([C@@H](C)CO)C(=O)Cc2cc(NC(=O)Cc3ccccc3)ccc2O[C@@H]1CN(C)Cc1ccc(Cl)c(Cl)c1`, 88.2% (active); under `CCCNC(=O)Cn1c(=O)c2cccn2c2ccccc21`, -9.02%. Under `O=C(O)c1ccc(S(=O)(=O)c2ccc(Cl)cc2)cc1` stands -2.87%.

For `C[C@H](CO)N1C[C@H](C)[C@H](CN(C)Cc2ccccc2)Oc2ncc(-c3ccccc3)cc2C1=O`, the ROS induction (% of piperlongumine) is 3.81%. In the case of `Cc1ccc(C(=O)N/C(=C\c2ccccc2)C(=O)Nc2c(C)n(C)n(-c3ccccc3)c2=O)cc1` it was 0.477%; in that of `Brc1ccc(CSc2c[nH]c3ccccc23)cc1`, -17.1%; in that of `C[C@@H]1CN([C@H](C)CO)C(=O)c2cccc(NC(=O)c3nc4ccccc4s3)c2O[C@H]1CN(C)Cc1ccccc1`, 10.3%. As to `COc1ccc(CCNC(=O)c2cc3ccccc3c(=O)o2)cc1OC`, the ROS induction (% of piperlongumine) was 19.8%.

Consider `C=CCN(C(=O)Cc1ccc(OC)cc1)c1nnc(-c2ccc(Cl)cc2)s1`, for which the ROS induction (% of piperlongumine) is -4.96%. In the case of `NC(=O)c1c(NC(=O)c2cnn3c(C(F)F)cc(-c4ccccc4)nc23)sc2c1CCCC2` it was 12.4%; in that of `Cc1noc(C)c1NC(=O)N(C)C[C@@H]1Oc2ccc(NC(=O)Nc3ccc(C(F)(F)F)cc3)cc2C(=O)N([C@H](C)CO)C[C@@H]1C`, -6.13%. In the case of `C[C@H]1CN([C@@H](C)CO)C(=O)Cc2cc(NS(=O)(=O)c3cccs3)ccc2O[C@H]1CN(C)Cc1ccncc1` it was -8.79%; in that of `O=C1N(CCS(=O)(=O)c2ccccc2)Cc2ccccc2[C@H]2OC(c3ccc(OCCCO)cc3)=N[C@@]12CCS(=O)(=O)c1ccccc1`, 141% (active). Under `Cn1c(=O)c2c(nc(SCC(=O)Nc3ccccc3F)n2Cc2ccccc2)n(C)c1=O` stands 11.1%; under `C[C@@H]1CN([C@@H](C)CO)C(=O)c2cc(NC(=O)C3CC3)ccc2O[C@H]1CN(C)C`, -0.632%; under `N#Cc1c(SCC(=O)Nc2ccccc2)ncc2cc3ccccc3nc12`, 192% (active).

For `O=C1O[C@H](c2ccccc2)[C@H](c2ccccc2)N2[C@H]1[C@@H](C(=O)N1CCN(c3ncccn3)CC1)[C@]1(C(=O)Nc3ccccc31)[C@H]2c1ccc(OCCO)cc1`, the ROS induction (% of piperlongumine) is 69.8%. Under `CCOC(=O)c1nnn2c3ccccc3c(=O)n(C)c12` stands 38.4%; under `C[C@H]1CN([C@@H](C)CO)C(=O)c2cc(NC(=O)Cc3cn(C)c4ccccc34)ccc2O[C@H]1CN(C)Cc1ccc(Cl)c(Cl)c1`, 4.82%; under `C[C@@H]1CCCCO[C@@H](CN(C)S(=O)(=O)c2cccs2)[C@@H](C)CN([C@H](C)CO)C(=O)c2cc(NC(=O)Nc3ccc4c(c3)OCO4)ccc2O1`, 91.3% (active).

Turning to `Cc1cccc(N2CCN(C(=O)CCn3c(=S)[nH]c4cc5c(cc4c3=O)OCO5)CC2)c1C`, the ROS induction (% of piperlongumine) was 8.61%. Take `COC(=O)C1=C[C@@H](O)[C@@H](O)[C@H](O[C@@H]2O[C@H](CO)[C@@H](O)[C@H](O)[C@H]2OC(=O)/C=C/c2ccccc2)C1`: the ROS induction (% of piperlongumine) was -5.34%. With `Fc1ccc(NCc2cn(-c3ccccc3)nc2-c2cccs2)c(F)c1`, the ROS induction (% of piperlongumine) is -6.92%.

With `COC(=O)[C@]1(Cc2ccccc2CN=[N+]=[N-])N=C(c2ccc(OCCCO)cc2)O[C@@H]1c1ccccc1CN=[N+]=[N-]`, the ROS induction (% of piperlongumine) is 86.1% (active).

`COc1ccc(/C=C(/NC(=O)c2ccccc2)C(=O)N2CC3(C)CC2CC(C)(C)C3)cc1` (configuration not stated): the ROS induction (% of piperlongumine) was 1.8%. In the case of `Cc1noc(C)c1NC(=O)Nc1ccc2c(c1)C(=O)N([C@H](C)CO)C[C@@H](C)[C@H](CN(C)Cc1ccncc1)O2` it was -4.05%; in that of `CCC(C(=O)Nc1ccc(OC)c(OC)c1)n1c(C)c2cnn(-c3ccccc3)c(=O)c2c1C` (configuration not stated), 6.12%; in that of `O=C(Nc1ccccc1Cl)c1ccccc1S(=O)(=O)c1ccccc1[N+](=O)[O-]`, 134% (active). Take `CNC[C@@H]1Oc2c(NC(=O)Nc3ccccc3)cccc2C(=O)N([C@@H](C)CO)C[C@@H]1C`: the ROS induction (% of piperlongumine) is -4.47%. With `CC(=O)Nc1ccc(NC(=O)CN(c2ccccc2Br)S(C)(=O)=O)cc1`, the ROS induction (% of piperlongumine) was -14%.

`Cc1ccc(S(=O)(=O)N(C)C[C@@H]2Oc3ccc(NC(=O)Cn4cnnn4)cc3CC(=O)N([C@H](C)CO)C[C@H]2C)cc1`: the ROS induction (% of piperlongumine) is 101% (active). In the case of `Cc1c(C(=O)N(Cc2ccccc2)Cc2cccnc2)cnn1-c1ccc(F)cc1` it was -9.45%. In the case of `O=C(Nc1cccc(-c2nc3ccccc3o2)c1)c1ccc(Br)cc1` it was 4.05%. Under `C[C@@H]1CCCCO[C@@H](CN(C)C(=O)NC2CCCCC2)[C@@H](C)CN([C@H](C)CO)C(=O)c2cc(NC(=O)CCC(F)(F)F)ccc2O1` stands 37.6%. Consider `CCn1c2ccccc2c2nnc(SCC(=O)O)nc21`, for which the ROS induction (% of piperlongumine) was -16.9%. Take `C[C@@H]1CCCCO[C@@H](CN(C)S(=O)(=O)c2cccs2)[C@@H](C)CN([C@H](C)CO)C(=O)c2cc(NC(=O)Nc3ccc(F)cc3)ccc2O1`: the ROS induction (% of piperlongumine) is 55.6%. Under `C[C@H](CO)N1C[C@H](C)[C@H](CN(C)C(=O)Nc2ccc(C(F)(F)F)cc2)Oc2ccc(NS(=O)(=O)c3cn(C)cn3)cc2CC1=O` stands 125% (active). With `CC(C)(C)n1ncc2c(=O)n(Cc3ccc(Cl)cc3)cnc21`, the ROS induction (% of piperlongumine) was -3.3%. Turning to `COC(=O)[C@@]1(CCS(=O)(=O)c2ccccc2)N=C(c2ccc(OCCCO)cc2)O[C@H]1c1ccccc1N=[N+]=[N-]`, the ROS induction (% of piperlongumine) is 33.1%. In the case of `COc1ccc(C2NNC(=S)S2)cc1` (configuration not stated) it was -8.92%.

For `O=C(CCc1nc(-c2ccccc2Cl)no1)Nc1ccccc1[N+](=O)[O-]`, the ROS induction (% of piperlongumine) is -1.7%. Under `S=C(NCCc1ccc(Cl)cc1)Nc1ccccc1` stands -13.7%. In the case of `COc1ccc(C=NCc2ccc(OC)c(OC)c2)cc1OC` it was 12.4%; in that of `CC(=NCc1ccc2c(c1)OCO2)C1=C(O)c2ccccc2C1=O`, 3.64%; in that of `C[C@H]1CN([C@@H](C)CO)C(=O)CCCn2cc(nn2)CO[C@H]1CN(C)S(=O)(=O)c1ccc2ccccc2c1`, 9.35%. Under `CC(=O)Nc1ccc(Nc2c3c4c(cccc4[nH]c2=O)C(=O)c2ccccc2-3)cc1` stands 105% (active); under `COc1cccc(CNC(=O)CCn2nc(-c3ccccc3)ccc2=O)c1`, -6.11%.

`C=C1C(=O)O[C@H]2C3=C(C)C[C@H](OC(C)=O)C[C@]3(C)CC[C@@H]12`: the ROS induction (% of piperlongumine) is 210% (active). As for `C[C@@H]1CN([C@H](C)CO)C(=O)c2cccc(NS(=O)(=O)c3ccc(Cl)cc3)c2O[C@@H]1CN(C)Cc1ccc(Oc2ccccc2)cc1`, the ROS induction (% of piperlongumine) was 16.8%.

As for `COC(=O)c1ccc(NCc2cc(O)ccc2O)cc1`, the ROS induction (% of piperlongumine) was 10.2%.

Take `CC(C)(C)C(=O)CSc1nc2ccccc2c(=O)n1CC1CC1`: the ROS induction (% of piperlongumine) was 120% (active). As for `COc1ccccc1N(CC(=O)Nc1ccc(C(F)(F)F)cc1)S(C)(=O)=O`, the ROS induction (% of piperlongumine) was 4.82%. In the case of `COc1ccc(S(=O)(=O)N(C)C)cc1` it was -6.36%; in that of `O=C(N1CCCc2ccccc21)N1c2ccccc2Sc2ccccc21`, -12.4%.

As to `Cc1ccc2nc(C)c3c(c2c1)N(c1ccccc1)CC3`, the ROS induction (% of piperlongumine) is 50.9%. As for `Cc1ccc(NC(=O)c2ccc(CSc3ccccn3)cc2)c(C)c1`, the ROS induction (% of piperlongumine) is -9.72%. For `O=C(CSc1nc2c(sc3ccccc32)c(=O)n1Cc1ccccc1)NCCC1=CCCCC1`, the ROS induction (% of piperlongumine) was -2.88%. `O=C(N1CCCCC1)[C@@]1(CCS(=O)(=O)c2ccccc2)N=C(c2ccc(OCCCO)cc2)O[C@H]1c1ccccc1`: the ROS induction (% of piperlongumine) was 97.7% (active). Under `CCCN(c1ccccc1OC)S(=O)(=O)c1cc(Br)cnc1N` stands 1.12%. With `C[C@H](CO)N1C[C@H](C)[C@H](CN(C)C(=O)Nc2ccc(F)cc2)Oc2ncc(-c3cc4ccccc4o3)cc2C1=O`, the ROS induction (% of piperlongumine) is 130% (active). In the case of `Brc1ccc(/C=N/n2cnnc2SCc2ccccc2)cc1` it was 2.37%. Under `N#CCC(=O)N(Cc1ccccc1)C(=O)Nc1cccc(F)c1` stands -15.5%. In the case of `C[C@H]1CN([C@@H](C)CO)C(=O)c2cc(NC(=O)Nc3ccccc3)ccc2O[C@@H]1CN(C)C(=O)Nc1ccccc1` it was -12.6%; in that of `Cn1c(=O)c2c(nc(SCC(=O)NC(C)(C)C)n2Cc2ccccc2F)n(C)c1=O`, 0.779%; in that of `CN1CCN(CC(O)COc2ccc3ccccc3c2)CC1` (configuration not stated), -2.48%.

As to `C[C@@H]1CN([C@H](C)CO)C(=O)Cc2cc(NS(=O)(=O)c3cn(C)cn3)ccc2O[C@@H]1CN(C)C(=O)Nc1ccccc1`, the ROS induction (% of piperlongumine) is -5.68%. Under `COC(=O)C(CC#Cc1ccc2c(c1)[C@]1(C(=O)N2)[C@H](c2ccc(O)cc2)N2[C@H](c3ccccc3)[C@H](c3ccccc3)OC(=O)[C@H]2[C@@H]1C(=O)NC[C@H](O)c1ccccc1)C(=O)OC` stands 16.4%; under `C[C@H]1CN([C@@H](C)CO)C(=O)Cc2cc(NS(=O)(=O)c3cccs3)ccc2O[C@@H]1CN(C)Cc1ccc(Oc2ccccc2)cc1`, 92.6% (active).
